An excerpt weighted towards active compounds, which were near 3% of everything screened.
BioA inh = M. tuberculosis BioA enzyme inhibitors, primary screen, biochemical, plate reader, single point, HTS; purified M. tuberculosis BioA enzyme; inhibition, % at 9.99 µM; 0.096% of 360,000 active; AID 602481, 2012; in the data active = inhibition above about 40%
Vc quorum ag = inducers of Vibrio cholerae quorum light production without autoinducers, primary screen, BH1578 luxS cqsA deficient, single point; V. cholerae BH1578 lux reporter, luminescence, 6 h; activation, % at 18.7 µM; AID 588436, 2011; 0.16% of 350,000 active; in the data active = activation mostly above about 9.7%, no sharp cut-off
GDH-TPI counter = GDH-TPI coupling enzyme inhibitors, primary screen, artefact control for M. tuberculosis FBA inhibitor project, biochemical, absorbance, full deck | 1.2% of 360,000 active | inhibition, % at 4.8 µM | GDH-TPI coupled enzyme counterscreen, NADH absorbance; in the data active = inhibition above about 30%
FBA Mtb inh = Mtb FBA enzyme inhibitors, primary screen, biochemical, fluorescence, strain H37Rv. inhibition, % at 1 µM. purified M. tuberculosis FBA, fluorescence read-out. 2.3% of 360,000 active. AID 588726, 2011. Fructose-bisphosphate aldolase (Mycobacterium tuberculosis (strain ATCC 25618 / H37Rv)), …; in the data active = inhibition above about 27%
Target sequence (P9WQA3 whole entry, looked up): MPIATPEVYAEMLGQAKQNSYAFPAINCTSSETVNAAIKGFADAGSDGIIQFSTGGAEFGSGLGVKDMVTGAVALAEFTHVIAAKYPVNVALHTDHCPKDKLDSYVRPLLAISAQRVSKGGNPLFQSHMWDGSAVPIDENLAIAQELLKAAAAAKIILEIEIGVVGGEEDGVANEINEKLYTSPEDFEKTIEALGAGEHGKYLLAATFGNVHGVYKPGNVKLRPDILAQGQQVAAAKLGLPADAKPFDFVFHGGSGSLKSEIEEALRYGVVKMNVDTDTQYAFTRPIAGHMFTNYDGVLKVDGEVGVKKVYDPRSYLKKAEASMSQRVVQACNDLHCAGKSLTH
Hits are given with their value; . = inactive; / = no result given; + = active, no number.

SMILES	BioA inh	Vc quorum ag	GDH-TPI counter	FBA Mtb inh
N#Cc1c(C(F)(F)F)cc(=O)n2c1[nH]c1ccccc12	.	.	.	+
O=C(c1cc2ccccc2oc1=O)N1CCOCC1	.	.	.	.
CC(=C\C(=O)O)/C(=C/c1ccco1)C(=O)O	/	.	.	.
C[C@@H](NC(=O)[C@@H]1[C@@H](CO)[C@@H]2Cn3c(ccc(C4=CCCCC4)c3=O)[C@H]1N2)c1ccccc1	.	/	/	/
COc1ccc(/C=N/N=C2/NC(=O)C(c3ccccc3)S2)c(OC)c1 (centres undefined)	.	.	31	.
COc1ccc2c(Cl)c(C(=O)N/N=C3\CCCC(=O)C3)sc2c1	.	.	34	.
C/C=C/c1ccc2c(c1)O[C@@H](CN(C)C(=O)C1CC1)[C@@H](C)CN([C@@H](C)CO)S2(=O)=O	.	/	/	/
C[C@@H]1CN([C@H](C)CO)C(=O)c2cc(C3=CCCC3)cnc2O[C@@H]1CN(C)Cc1cccnc1	.	/	/	/
Oc1ccc(C=NN=Cc2ccco2)c(O)c1	/	.	41	.
COc1ccc(-c2cc(-c3ccccc3)c(C#N)c(S(C)=O)n2)cc1 (centres undefined)	.	.	31.4	+
Cc1c(Cc2ccccc2)c(=O)oc2c(CN(C)C)c(O)c(Cl)cc12	.	.	.	+
Cc1c(C(=O)OCC(=O)N(C)C2CCS(=O)(=O)C2)oc2ccc(Br)cc12 (centres undefined)	.	.	.	.
C[C@@H]1CCCCO[C@H](CN(C)Cc2ccccc2)[C@H](C)CN([C@H](C)CO)C(=O)c2cc(NC(=O)C3CCCCC3)ccc2O1	.	/	/	/
NS(=O)(=O)c1ccc(-c2ccc(/C=N/NC(=O)c3ccc([N+](=O)[O-])cc3)o2)cc1	.	.	62.0	.
O=C(NC1CCCCC1)N[C@@H]1CC[C@H](CCNS(=O)(=O)c2ccccc2)O[C@H]1CO	.	/	/	/
Cc1ccc(NCC(=O)N/N=C/c2cccn2C)cc1	.	.	35	.
Cc1noc(C)c1NC(=O)N(C)C[C@@H]1OCCCC[C@@H](C)Oc2ccc(NC(=O)Nc3ccc4c(c3)OCO4)cc2C(=O)N([C@@H](C)CO)C[C@H]1C	.	/	/	/
CO[C@H]1CN(C)C(=O)c2ccc(NC(C)=O)cc2OC[C@@H](C)N(Cc2ccc(F)cc2)C[C@@H]1C	.	/	/	/
NC(=S)N/N=C/c1ccc(-c2cccc([N+](=O)[O-])c2)o1	/	.	50.0	.
O=C(N/N=C/c1sc(=O)[nH]c1-[n+]1ccccc1)c1ccccc1[O-]	.	.	55	.
C[C@@H]1CN([C@H](C)CO)C(=O)c2cc(NC(=O)C3CCCCC3)ccc2O[C@@H]1CN(C)C(=O)Nc1ccc(F)cc1	.	/	/	/
COc1ccc(/C=N/NC(=O)c2c(C)nc3ccc(Br)cn23)cc1OC	/	.	46.3	.
CN(Cc1ccccc1)c1nc(N)c([N+](=O)[O-])c(NCc2ccccc2)n1	.	.	30.9	.
COc1cc(C(=O)NC2CCN(Cc3ccccc3)CC2)cc(Cl)c1OC	.	.	.	.
COc1ccc(NC(=O)Nc2cccc3c2O[C@H](CN(C)C(=O)Nc2ccc(OC)cc2)[C@H](C)CN([C@H](C)CO)C3=O)cc1	.	/	/	/
SMILES	BioA inh	Vc quorum ag	GDH-TPI counter	FBA Mtb inh
C[C@H](CO)N1C[C@H](C)[C@@H](CN(C)S(C)(=O)=O)Oc2ncc(/C=C/c3ccccc3)cc2C1=O	.	/	/	/
COc1ccc(-c2cc3nc[nH]c(=O)c3s2)cc1	.	.	31.0	+
O=C(NCC[C@@H]1CC[C@@H](NC(=O)c2cnccn2)[C@H](CO)O1)Nc1ccc(Cl)cc1	.	/	/	/
CC(=O)Oc1ccc2cc(-c3ccccc3)c(=O)oc2c1	.	.	.	158.0
COc1ccccc1/C=N/NC(=O)c1nnn(-c2nonc2N)c1-c1cccs1	.	.	43	.
O=C1NC(=S)N/C1=C\c1cccc([N+](=O)[O-])c1	.	.	33.5	.
CCCCNc1c(-c2ccc(-c3cccc(Cl)c3)cc2)nc2ccccn12	.	.	.	.
C/C(=N\Nc1ccc(S(=O)(=O)N2CCCCC2)cn1)c1ccc(O)cc1	.	.	34	.
CC(=O)Nc1c(OC(C)=O)ccc2c(C)cc(=O)oc12	.	.	.	+
C[C@@H]1CCCCO[C@H](CN(C)C(=O)NC2CCCCC2)[C@H](C)CN([C@H](C)CO)C(=O)c2cc(NS(=O)(=O)c3cccs3)ccc2O1	.	/	/	/
CCC(=O)Nc1ccc2c(c1)OC[C@@H](C)N(CCc1ccccc1)C[C@@H](C)[C@@H](OC)CN(C)C2=O	.	/	/	/
Cc1ccc(-c2ccc([C@@H]3[C@H](CO)N4CCCCN(Cc5ccccn5)C[C@@H]34)cc2)cc1	.	/	/	/
CN(C)C(=O)c1ccc(-c2ccc3c(c2)[C@H]2[C@H](CCN2C(=O)c2ccccn2)[C@H](CO)N3)cc1	.	/	/	/
COc1ccc(C(=O)/C=C/Nc2ccc(S(N)(=O)=O)cc2)cc1OC	.	.	57.5	.
COc1ccc(-c2cc(NC(C)=O)c3ncc(-c4ccc(OC)c(OC)c4)n3c2)cc1OC	.	.	.	.
O=C1OCCN1C(=O)[C@H]1[C@H](c2ccc(F)cc2)C(c2cccc(Cl)c2)=NN1c1ccc(Br)cc1	.	.	.	97
CCOC(=O)/C(C#N)=C1/C=CN(C)C=N1	.	.	50.3	.
COc1ccc(-c2cc(C(F)(F)F)n3nc(C(=O)N4CCCC4)cc3n2)cc1	.	.	.	.
CC1(C)Cc2c(cnn2-c2cccc(F)c2)C(NC(=O)c2ccc(=O)[nH]n2)C1 (centres undefined)	.	.	.	.
O=C(COc1ccc2c3c(c(=O)oc2c1)CCC3)N1CCCCC1	.	.	.	.
O=c1c2oc3ccccc3c2[nH]c(=S)n1-c1ccc(F)cc1	.	.	33.3	.
CCCn1c(=NC(=O)c2ccco2)c(C(=O)OCC)cc2c(=O)n3ccccc3nc21	.	.	.	+
CC(C)OCCCn1c(=NC(=O)c2cccs2)c(C#N)cc2c(=O)n3ccccc3nc21	.	.	.	+
COc1ccccc1C(c1nnnn1CCc1ccccc1)N1CCN(c2ccccc2)CC1 (centres undefined)	.	.	.	.
COc1c2ccccc2nc2ccccc12	.	.	.	143
SMILES	BioA inh	Vc quorum ag	GDH-TPI counter	FBA Mtb inh
COC(=O)[C@]1(C)N[C@H](c2ccc(-c3cccc(Cl)c3)cc2)[C@@H]2C(=O)N(C)C(=O)[C@@H]21	.	.	.	.
CCN(c1ccccc1)S(=O)(=O)c1cc(C(=O)OCC(=O)c2c(N)n(C)c(=O)n(C)c2=O)ccc1C	.	.	.	.
O=C(Nc1ccc(O)cc1)/C(=C/c1ccco1)NC(=O)c1ccccc1	/	.	40	.
Cc1noc(/C=C/N(C)C)c1S(=O)(=O)N1CCCC(C(=O)NCc2ccc(Cl)cc2)C1 (centres undefined)	/	.	56	.
c1ccc2c(c1)ncc1cccn12	/	.	.	+
Cc1cc(C)cc(NC(=S)Nc2cccc3cnccc23)c1	/	.	.	.
COc1ccc(C2CC(c3ccccc3)=NN2c2ccc(C(N)=O)cc2)cc1 (centres undefined)	.	.	.	+
O=C(CN1C(=O)S/C(=C\C=C\c2ccccc2)C1=O)Nc1ccccc1C(=O)O	/	.	35.4	.
Cc1c(CC(=O)N2CCN(C(=O)C3COc4ccccc4O3)CC2)c(=O)oc2cc(O)ccc12 (centres undefined)	.	.	.	+
C[C@@H]1CCCCO[C@H](CN(C)C(=O)CCC(F)(F)F)[C@H](C)CN([C@@H](C)CO)C(=O)c2cc(NC(=O)Cc3ccccc3)ccc2O1	.	/	/	/
